# Data reported in the supplement of paper PMC8728848.
# About 410 targets per protein were measured; listed, in parts, are those with the strongest signals and a random draw of the rest.
# Tests used:
# Test in all cases: glycan array binding signal (z-score within array); higher = stronger binding
# Settings in all cases: glycan notation: IUPAC condensed, linker removed
# [1] = molecular target: Fuc(a1-2)Gal(b1-4)GlcNAc(b1-3)Gal(b1-4)GlcNAc
# Summary of the method: (§1)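 Glycan array data came from 3228 arrays in the Consortium for Functional Glycomics database, and only arrays with an available protein sequence were kept. Glycan names were put into IUPAC-condensed notation, and columns mapping to the same glycan were averaged. The binding signal is a within-array Z-score, averaged across arrays of one protein sequence run at different concentrations or buffers and across linkers. A negative Z-score can be read as non-binding.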
# [2] = molecular target: Fuc(a1-2)Gal(b1-4)GlcNAc(b1-3)Gal(b1-4)GlcNAc(b1-2)Man(a1-3)[Fuc(a1-2)Gal(b1-4)GlcNAc(b1-3)Gal(b1-4)GlcNAc(b1-2)Man(a1-6)]Man(b1-4)GlcNAc(b1-4)GlcNAc
# Summary of the method: as §1
# [3] = molecular target: Fuc(a1-2)[Gal(a1-3)]Gal(b1-3)GlcNAc
# Summary of the method: as §1
# [4] = molecular target: Fuc(a1-3)[Gal3S(b1-4)]Glc
# Summary of the method: as §1
# Gal(a1-3)Gal(b1-3)GlcNAc = molecular target: Gal(a1-3)Gal(b1-3)GlcNAc
# Summary of the method: as §1
# Gal(a1-3)Gal(b1-4)Glc = molecular target: Gal(a1-3)Gal(b1-4)Glc
# Summary of the method: as §1
# [5] = molecular target: Gal(a1-3)Gal(b1-4)GlcNAc(b1-6)GalNAc
# Summary of the method: as §1
# [6] = molecular target: Gal(b1-3)GlcNAc(a1-3)Gal(b1-4)GlcNAc
# Summary of the method: as §1
# [7] = molecular target: Gal(b1-3)GlcNAc(b1-3)Gal(b1-4)GlcNAc(b1-3)Gal(b1-4)GlcNAc(b1-2)[Gal(b1-3)GlcNAc(b1-3)Gal(b1-4)GlcNAc(b1-3)Gal(b1-4)GlcNAc(b1-6)]Man(a1-6)[Gal(b1-3)GlcNAc(b1-3)Gal(b1-4)GlcNAc(b1-3)Gal(b1-4)GlcNAc(b1-2)Man(a1-3)]Man(b1-4)GlcNAc(b1-4)[Fuc(a1-6)]GlcNAc
# Summary of the method: as §1
# [8] = molecular target: Gal(b1-3)[Fuc(a1-4)]GlcNAc(b1-2)Man
# Summary of the method: as §1
# [9] = molecular target: Gal(b1-3)[Fuc(a1-4)]GlcNAc(b1-3)Gal(b1-3)[Fuc(a1-4)]GlcNAc
# Summary of the method: as §1
# [10] = molecular target: Gal(b1-4)GalNAc(a1-3)[Fuc(a1-2)]Gal(b1-4)GlcNAc
# Summary of the method: as §1
# [11] = molecular target: Gal(b1-4)GalNAc(b1-3)[Fuc(a1-2)]Gal(b1-4)GlcNAc
# Summary of the method: as §1
# [12] = molecular target: Gal(b1-4)GlcNAc(b1-3)Gal(b1-4)GlcNAc(b1-3)Gal(b1-4)GlcNAc(b1-3)Gal(b1-4)GlcNAc(b1-2)[Gal(b1-4)GlcNAc(b1-3)Gal(b1-4)GlcNAc(b1-3)Gal(b1-4)GlcNAc(b1-3)Gal(b1-4)GlcNAc(b1-6)]Man(a1-6)[Gal(b1-4)GlcNAc(b1-3)Gal(b1-4)GlcNAc(b1-3)Gal(b1-4)GlcNAc(b1-3)Gal(b1-4)GlcNAc(b1-2)Man(a1-3)]Man(b1-4)GlcNAc(b1-4)[Fuc(a1-6)]GlcNAc
# Summary of the method: as §1
# [13] = molecular target: Gal(b1-4)GlcNAc(b1-3)Gal(b1-4)GlcNAc(b1-3)[Gal(b1-4)GlcNAc(b1-3)Gal(b1-4)GlcNAc(b1-6)]GalNAc
# Summary of the method: as §1
# [14] = molecular target: Gal3S(b1-4)[Fuc(a1-3)]GlcNAc6S
# Summary of the method: as §1
# GalNAc(b1-3)Gal = molecular target: GalNAc(b1-3)Gal
# Summary of the method: as §1
# GalNAc(b1-4)Gal(b1-4)Glc = molecular target: GalNAc(b1-4)Gal(b1-4)Glc
# Summary of the method: as §1
# [15] = molecular target: GalNAc3S(b1-4)[Fuc(a1-3)]GlcNAc
# Summary of the method: as §1
# GalNAc4S6S(b1-4)GlcNAc = molecular target: GalNAc4S6S(b1-4)GlcNAc
# Summary of the method: as §1
# Glc(a1-4)Glc = molecular target: Glc(a1-4)Glc
# Summary of the method: as §1
# [16] = molecular target: Glc(a1-6)Glc(a1-6)Glc(a1-6)Glc
# Summary of the method: as §1
# [17] = molecular target: GlcNAc(a1-3)Gal(b1-4)GlcNAc
# Summary of the method: as §1
# [18] = molecular target: GlcNAc(a1-4)Gal(b1-4)GlcNAc(b1-3)Gal(b1-4)GlcNAc(b1-3)Gal(b1-4)GlcNAc
# Summary of the method: as §1
# [19] = molecular target: GlcNAc(b1-3)Gal(b1-4)GlcNAc(b1-2)Man(a1-3)[GlcNAc(b1-3)Gal(b1-4)GlcNAc(b1-2)Man(a1-6)]Man(b1-4)GlcNAc(b1-4)GlcNAc
# Summary of the method: as §1
# [20] = molecular target: GlcNAc(b1-3)Gal(b1-4)GlcNAc(b1-2)[GlcNAc(b1-3)Gal(b1-4)GlcNAc(b1-6)]Man(a1-6)[GlcNAc(b1-3)Gal(b1-4)GlcNAc(b1-2)Man(a1-3)]Man(b1-4)GlcNAc(b1-4)GlcNAc
# Summary of the method: as §1
# [21] = molecular target: GlcNAc(b1-3)Gal(b1-4)GlcNAc(b1-3)Gal(b1-4)GlcNAc(b1-3)Gal(b1-4)GlcNAc(b1-2)[GlcNAc(b1-3)Gal(b1-4)GlcNAc(b1-3)Gal(b1-4)GlcNAc(b1-3)Gal(b1-4)GlcNAc(b1-6)]Man(a1-6)[GlcNAc(b1-3)Gal(b1-4)GlcNAc(b1-3)Gal(b1-4)GlcNAc(b1-3)Gal(b1-4)GlcNAc(b1-2)Man(a1-3)]Man(b1-4)GlcNAc(b1-4)[Fuc(a1-6)]GlcNAc
# Summary of the method: as §1
# [22] = molecular target: GlcNAc(b1-4)GlcNAc(b1-4)GlcNAc
# Summary of the method: as §1
# [23] = molecular target: GlcNAc(b1-4)GlcNAc(b1-4)GlcNAc(b1-4)GlcNAc(b1-4)GlcNAc(b1-4)GlcNAc
# Summary of the method: as §1
# [24] = molecular target: GlcNAc(b1-6)Gal(b1-4)GlcNAc
# Summary of the method: as §1
# [25] = molecular target: Kdn(a2-3)Gal(b1-4)[Fuc(a1-3)]GlcNAc
# Summary of the method: as §1
# Kdn(a2-6)Gal(b1-4)GlcNAc = molecular target: Kdn(a2-6)Gal(b1-4)GlcNAc
# Summary of the method: as §1
# Man(b1-4)GlcNAc = molecular target: Man(b1-4)GlcNAc
# Summary of the method: as §1
# Neu5Ac(a2-3)Gal = molecular target: Neu5Ac(a2-3)Gal
# Summary of the method: as §1
# [26] = molecular target: Neu5Ac(a2-3)Gal(b1-4)GlcNAc(b1-2)Man(a1-3)[GlcNAc(b1-4)][Neu5Ac(a2-3)Gal(b1-4)GlcNAc(b1-2)Man(a1-6)]Man(b1-4)GlcNAc(b1-4)GlcNAc
# Summary of the method: as §1
# [27] = molecular target: Neu5Ac(a2-3)Gal(b1-4)GlcNAc(b1-3)Gal(b1-4)GlcNAc(b1-6)[Gal(b1-3)]GalNAc
# Summary of the method: as §1
# [28] = molecular target: Neu5Ac(a2-3)Gal(b1-4)GlcNAc(b1-3)GalNAc
# Summary of the method: as §1
# [29] = molecular target: Neu5Ac(a2-3)Gal(b1-4)[Fuc(a1-3)]GlcNAc(b1-3)Gal
# Summary of the method: as §1
# Neu5Ac(a2-3)GalNAc = molecular target: Neu5Ac(a2-3)GalNAc
# Summary of the method: as §1
# [30] = molecular target: Neu5Ac(a2-6)Gal(b1-4)GlcNAc(b1-2)Man(a1-3)[Neu5Ac(a2-3)Gal(b1-4)GlcNAc(b1-2)Man(a1-6)]Man(b1-4)GlcNAc(b1-4)GlcNAc
# Summary of the method: as §1
# Neu5Ac(a2-6)GalNAc = molecular target: Neu5Ac(a2-6)GalNAc
# Summary of the method: as §1
# [31] = molecular target: Neu5Ac(a2-8)Neu5Ac(a2-3)Gal(b1-3)GalNAc(b1-4)[Neu5Ac(a2-3)]Gal(b1-4)Glc
# Summary of the method: as §1
# [32] = molecular target: Neu5Ac(a2-8)Neu5Ac(a2-8)Neu5Ac(a2-8)Neu5Ac(a2-3)[GalNAc(b1-4)]Gal(b1-4)Glc
# Summary of the method: as §1
# [33] = molecular target: Neu5Gc(a2-3)Gal(b1-4)GlcNAc
# Summary of the method: as §1
binder,measurement,setting,value
EULS2 M3 (Oryza sativa) (protein) MVYCRANPNYAMTARNGAVVLAPANPKDEYQHWIKDMRWSTSIKDEEGYPAFALVNKATGQAIKHSLGQSHPVRLVPYNPEVMDESVLWTESRDVGNGFRCIRMVNNIYLNFDAFHGDKYHGGVRDGTDIVLWKLCEGDSLRWKIQPYYILEQKLISEEDLNSAVDHHHHHH,glycan array binding signal (z-score),[1],0.227
same,glycan array binding signal (z-score),[2],0.177
same,glycan array binding signal (z-score),[3],1.44
same,glycan array binding signal (z-score),[4],0.485
same,glycan array binding signal (z-score),Gal(a1-3)Gal(b1-3)GlcNAc,8.25
same,glycan array binding signal (z-score),Gal(a1-3)Gal(b1-4)Glc,0.227
same,glycan array binding signal (z-score),[5],-0.929
same,glycan array binding signal (z-score),[6],2.02
same,glycan array binding signal (z-score),[7],1.66
same,glycan array binding signal (z-score),[8],1.17
same,glycan array binding signal (z-score),[9],2.13
same,glycan array binding signal (z-score),[10],-0.34
same,glycan array binding signal (z-score),[11],-0.158
same,glycan array binding signal (z-score),[12],0.461
same,glycan array binding signal (z-score),[13],0.234
same,glycan array binding signal (z-score),[14],2.11
same,glycan array binding signal (z-score),GalNAc(b1-3)Gal,2.46
same,glycan array binding signal (z-score),GalNAc(b1-4)Gal(b1-4)Glc,0.053
same,glycan array binding signal (z-score),[15],-0.623
same,glycan array binding signal (z-score),GalNAc4S6S(b1-4)GlcNAc,0.056
same,glycan array binding signal (z-score),Glc(a1-4)Glc,0.668
same,glycan array binding signal (z-score),[16],1.67
same,glycan array binding signal (z-score),[17],-0.405
same,glycan array binding signal (z-score),[18],-0.139
same,glycan array binding signal (z-score),[19],-0.171
same,glycan array binding signal (z-score),[20],0.562
same,glycan array binding signal (z-score),[21],0.306
same,glycan array binding signal (z-score),[22],-0.413
same,glycan array binding signal (z-score),[23],-0.977
same,glycan array binding signal (z-score),[24],1.64
same,glycan array binding signal (z-score),[25],0.28
same,glycan array binding signal (z-score),Kdn(a2-6)Gal(b1-4)GlcNAc,-0.599
same,glycan array binding signal (z-score),Man(b1-4)GlcNAc,0.117
same,glycan array binding signal (z-score),Neu5Ac(a2-3)Gal,-1.29
same,glycan array binding signal (z-score),[26],-0.414
same,glycan array binding signal (z-score),[27],-0.345
same,glycan array binding signal (z-score),[28],-0.286
same,glycan array binding signal (z-score),[29],0.557
same,glycan array binding signal (z-score),Neu5Ac(a2-3)GalNAc,-0.085
same,glycan array binding signal (z-score),[30],-0.391
same,glycan array binding signal (z-score),Neu5Ac(a2-6)GalNAc,-0.8
same,glycan array binding signal (z-score),[31],1.61
same,glycan array binding signal (z-score),[32],-0.424
same,glycan array binding signal (z-score),[33],0.145
